# aSyn yeast inh: alpha-synuclein toxicity inhibition in yeast; Yeast expressing alpha-synuclein, growth rescue, BacTiter-Glo, 24 h; Potency, µM (titrated, usually from 46.1 µM), for inactives: top-dose growth rescue (activation), usual class: activators; actives 0.14% (n = 370,000); AID 652106; note: % of control where 0% means no effect; nearly all actives have a fitted effect of over 65% in size
#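 Galactose-induced alpha-syn yeast (OD600=0.02, raffinose-pregrown) + pinned cpd, 24 hr, 30 deg C; growth by BacTiter-Glo luminescence. Growth restoration scores as activation.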
# Glioma ERSR ind: induces the endoplasmic reticulum stress response in human glioma cells; actives 0.02% (n = 420,000); Potency, µM, inactives show at the top dose activation, most hits filed as activators; U87-MG GRP78 promoter luciferase reporter, 16 h; AID 602332; note: series mostly up to about 76 µM; % of control where 0% means no effect; nearly all actives have a fitted effect of over 35% in size
#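 Stably transfected U87-MG glioma cells carrying a GRP78-based luciferase sensor; 16 h compound incubation. Luminescence end-point read 10 min after Bright-Glo addition at room temperature.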
# AT treatment: potential ataxia-telangiectasia treatment | Potency, µM (highest dose often 57.5 µM), for the others: at the highest dose activation, hits mostly activators | AID 485349 | actives 0.19% (n = 320,000) | F2112 A-T fibroblasts, KAP-1 phosphorylation AlphaLISA; neocarzinostatin DNA damage 30 min before lysis; note: % of control where 0% means no effect; nearly all actives have a fitted effect of over 45% in size
#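 ATM-like activity read as KAP-1 phosphorylation via AlphaLISA donor/acceptor antibody pairs after lysis and 6 hr at 25C. Cells were ATM-null patient fibroblasts (F2112, hTERT), dosed 60 min, then exposed to the DSB inducer NCS for 30 min.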
# Mito fusion act: blocks mitochondrial division or promotes mitochondrial fusion. Potency, µM (highest dose often 46.1 µM), for inactives: top-dose growth rescue (activation), actives largely listed as activators. actives 0.23% (n = 320,000). AID 485298. S. cerevisiae fusion-defective mutant growth rescue, CellTiterGlo 48 h; note: % of control where 0% means no effect; nearly all actives have a fitted effect of over 45% in size
#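 S. cerevisiae fusion-defective temperature-sensitive mutants (e.g. fzo1-1, mgm1-5) grown 48 h at 37C in YPEG (ethanol/glycerol non-fermentable) medium with 23 nl compound per well; growth rescue read as CellTiterGlo luminescence.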
# Abeta yeast res: compounds reversing amyloid beta toxicity in yeast; Potency, µM (top dose mostly 46.1 µM), usual class: activators; yeast expressing A-beta42, growth rescue, OD600, 48 h; response scale: 0% DMSO, 100% iron-clioquinol control; actives 0.063% (n = 410,000); note: nearly all actives have a fitted effect of over 55% in size
#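 Yeast growth medium received pinned compounds, then yeast cells expressing toxic A-beta were added; plates incubated at 30 C for 48 hr. Growth read as absorbance at 600 nm, normalized to DMSO and equimolar FeCl3 plus clioquinol controls.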
# TDP43 rescue: TDP-43 toxicity inhibition in yeast. TDP-43 expressing yeast growth rescue, BacTiter-Glo, 24 h. Potency, µM (titrated, usually from 46.1 µM), inactives show at the highest dose growth rescue (activation), actives largely listed as activators. actives 1.8% (n = 410,000). AID 652104; note: % of control where 0% means no effect; nearly all actives have a fitted effect of over 50% in size
#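 Yeast cells expressing TDP-43 under galactose induction are exposed to compounds for 24 hr at 30 deg C. BacTiter-Glo luminescence measures growth, so protective compounds score as activators.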
# * hit, by the source's call; i = inactive; ? = inconclusive; nt = no result shown; [ ] = another dose, or the depositor's remark. Only some compounds are listed: those with a hit (about 2.1% of all), similar ones and a draw of the others. Calls come from the whole dose curve; as a rule, active = well fitted curve in the direction sought with a large enough effect; inconclusive = small, poorly fitted or top-dose-only effect, or another doubt; inactive = no such curve, though single readings can be large; an effect the other way counts as inactive or inconclusive. Potency is the fitted concentration of half-maximal effect.
SMILES,aSyn yeast inh,Glioma ERSR ind,AT treatment,Mito fusion act,Abeta yeast res,TDP43 rescue
COCCNc1c(-c2cc3ccc(C)c(C)c3[nH]c2=O)nc2ccccn12,3.1%,3.5%,4.8%[11.5 µM],-0.5%,i,-9.0%
COc1ccc(OCCn2cnc(Cl)c2Cl)cc1,2.8%,-4.7%,7.7%,-3.7%,i,15.7%
CC(C)NC(=S)N/N=C/c1cc(Br)ccc1O,17.8µM*,-4.6%,-3.7%,6.7%,?,?
COC(=O)N/N=C/c1cc(Br)ccc1O,3.3%,-0.1%,-0.7%,-2.8%,i,-4.7%
COc1ccc(S(=O)(=O)N(CC(=O)Nc2cccc(C)c2)c2ccc(C)cc2)cc1OC,-14.9%,-2.6%,nt,nt,i,4.7%
CN(c1ncnc(N)c1[N+](=O)[O-])C1CCCCC1,4.5%,-4.1%,-1.1%,-0.9%,i,12.6µM*
CC(C)C(=O)N1CCC2(CC1)Oc1ccc(F)cc1C(=O)C21CC(c2cccnc2)=NO1 (configuration not stated),nt,nt,-12.9%,-8.2%,nt,nt
CCOC(=O)c1ccccc1NC(=O)N1CCC(CN2CCCCC2)CC1,nt,-2.1%,nt,nt,i,3.2%
COc1ccc(C=C2SC(=O)NC2=O)cc1OC,-0.8%,4.9%,nt,nt,i,1.8%
Cc1cc(C(=O)CSc2nncs2)c(C)n1-c1c(C)n(C)n(-c2ccccc2)c1=O,2.1%,-1.8%,2.4%,-0.7%,i,-15.0%
CCOc1ccc(-c2nnc(SCC(=O)Nc3cc(F)ccc3F)o2)cc1,nt,-4.6%,nt,nt,i,6.4%
Cc1ccc(-n2c(C)cc(C(=O)CSc3nnnn3C)c2C)cc1,0.5%,3.8%,-1.6%,28.1%,i,31.6µM*
Cc1nc(-n2[nH]c3c(c2=O)CCCC3)[nH]c(=O)c1Cc1ccccc1,?,?,15.0%,-5.4%,?,10µM*
COc1ccc(CCNC(=O)Cn2c(=O)n(-c3cc(F)ccc3F)c(=O)c3sccc32)cc1OC,-2.2%,-2.4%,-0.4%,-4.7%,i,-0.7%
CCN(CC)c1nc2c(S(=O)(=O)c3ccccc3)nnn2c2ccc(Cl)cc12,nt,4.4%,nt,nt,i,12.6µM*
CCCOC(=O)c1ccc(NC(=O)COC(=O)C2CCN(c3ccc(C(F)(F)F)cn3)CC2)cc1,-0.2%[1.84 µM],2.2%,nt,nt,i,?
NC(=O)c1nc(Nc2ccccc2)sc1NC(=O)c1ccccc1Br,nt,-6.3%,nt,nt,i,11.0%
O=C(Oc1c(Cl)cc(Cl)c2cccnc12)c1ccco1,3.55µM*,-2.6%,-0.8%,?,i,?
COc1ccc(CN2C(=O)C(CC(=O)NC3CCCCC3)CC(C(=O)N(C)C)=C2C)cc1 (configuration not stated),3.55µM*,-2.1%,nt,nt,i,-3.6%
O=C(CSc1c2c(nc3cc(Cl)ccc13)CCCC2)N1CCN(c2ccccc2)CC1,nt,-9.3%,nt,nt,i,20µM*
C=C(C)Cn1c(=S)[nH]c2ccccc2c1=O,5.2%,-4.4%,nt,3.5%,i,12.6µM*
CCCCNC(=O)CSc1c2c(nc3ccc(Cl)cc13)CCCC2,nt,-7.2%,nt,nt,i,?
COc1ccc(C/C(N)=N/OC(=O)CCc2ccccc2)cc1,-37.1%,16.5%,5.1%,-10.8%,i,?
COc1cc(/C=C/C(=O)c2c(O)ccc3c(C)cc(=O)oc23)ccc1O,5.01µM*,-5.0%,nt,-12.7%,i,?
CCOC(=O)C1CCCc2c1[nH]c1ccc(Cl)cc21 (configuration not stated),1.3%,-0.8%,-1.8%,-5.9%,?,12.6µM*
SMILES,aSyn yeast inh,Glioma ERSR ind,AT treatment,Mito fusion act,Abeta yeast res,TDP43 rescue
CCOC(=O)C1=CCN(S(=O)(=O)c2ccc(F)cc2)C1c1ccc(F)cc1 (configuration not stated),4.4%,nt,nt,nt,i,0.0%
CC1COC(=O)C(NNc2ccc(Cl)c(Cl)c2)=N1 (configuration not stated),13.2%,1.2%,1.5%,-1.8%,i,3.55µM*
c1c[nH]c(CN2CCN(Cc3ncc[nH]3)CC2)n1,10.9%,-2.7%,nt,nt,i,3.98µM*
CC(Cc1cccs1)NC(=S)Nc1ccccc1 (configuration not stated),0.9%,1.5%,2.5%,-9.0%,11.2µM*,-10.7%[0.397 µM]
COc1ccc(-c2cc(=O)oc3c(O)c(O)ccc23)cc1,?,-5.5%,-0.4%,1.9%,i,?
CC(Oc1ccccc1)C(=O)Nc1ccc(OCc2cc(=O)n3ccsc3n2)cc1 (configuration not stated),nt,-2.6%,nt,nt,i,15.8µM*
O=C(N/N=C/c1cn(-c2cccs2)nc1-c1ccccc1)c1ccccc1Cl,8.2%,3.6%,6.7%,17.8µM*,i,0.1%
COc1ccc(OC)c(C(=O)COC(=O)c2ccc([N+](=O)[O-])o2)c1,-36.6%,-4.3%,11.5%,nt,i,22.4µM*
O=C(c1cc(COc2cccc(C(F)(F)F)c2)on1)N1CCCC1,0.1%,2.7%,nt,nt,i,?
CCCS(=O)(=O)NCc1c(C)ncc2c1CCN(C(=O)c1c(F)ccc(F)c1F)C2,nt,-3.7%,nt,nt,nt,nt
COc1ccc(/C=C/C(=O)NC(=S)NNC(=O)c2ccco2)cc1,24.4%,0.3%,1.8%,-6.9%,7.08µM*,?
CO/N=C1/c2cc(OC)ccc2O[C@@H](c2cccc(OC)c2)[C@H]1O,nt,10.3%,nt,nt,nt,nt
CCOC(=O)N1CCN(C(=O)c2cc(COc3cccc(C(F)(F)F)c3)on2)CC1,4.9%,4.4%,2.8%,0.0%,i,10µM*
O=c1cc(COn2nnc3ccc(C(F)(F)F)cc32)nc2sccn12,12.2%,-3.4%,2.0%,4.4%,i,10µM*
Cc1nc2c(-c3ccccc3)c(C)nn2c(C)c1CCC(=O)NCc1ccc(F)cc1,nt,-2.2%,nt,nt,i,-3.1%
CCCc1ccc(C2=Nn3c(nnc3C(C)C)SC2)cc1,-19.4%,-2.7%,-0.7%,10.2%,i,15.3%
Cc1cc(=O)[nH]c(-n2nc(C)cc2C)n1,28.2µM*,-1.8%,4.8%,0.4%,?,?
Cn1c2ccccc2c2cc(/C=N/NC(=O)c3cc(O)cc(O)c3)ccc21,3.8%,-3.4%,-6.0%,-1.9%,i,12.5%
COCCNC(=O)c1c(N)n(-c2ccccc2)c2nc3ccccc3nc12,1.8%,-1.6%,2.3%,0.0%,i,14.5%
CC(C(=O)Nc1ccccc1)n1nnc2sc3c(c2c1=O)CCCC3 (configuration not stated),nt,nt,nt,nt,i,13.9%
CCn1c(SCC(=O)N2CCCC2)nc2c(c1=O)SC(C)C2 (configuration not stated),0.8%,2.7%,-2.2%,-3.9%,i,0.0%
CC1(Cc2ccccc2OC(F)(F)F)C(=O)Nc2ccc(OC(F)(F)F)cc21 (configuration not stated),2.5%,-9.5%,nt,nt,i,-54.6%
O=C(NC1CCN(Cc2ccccc2)CC1)c1ccccc1Cl,-17.3%,-2.9%,9.5%,-1.1%,i,-0.3%
